Bioassay records: PubChem BioAssay, National Center for Advancing Translational Sciences (NCATS)
Hits are enriched below; roughly 2.4% of the tested compounds scored in any of these assays.
Cruzain Triton = qHTS Assay for Promiscuous and Specific Inhibitors of Cruzain (with detergent); Cruzipain (Trypanosoma cruzi), P25779; purified cruzain, Z-FR-AMC fluorescence, 0.01% Triton; Potency, µM, usual class: inhibitors; 200,000 tested, 0.43% active; also: nearly all actives have a fitted effect of over 40% in size
Target sequence (P25779 123-467 limits assumed): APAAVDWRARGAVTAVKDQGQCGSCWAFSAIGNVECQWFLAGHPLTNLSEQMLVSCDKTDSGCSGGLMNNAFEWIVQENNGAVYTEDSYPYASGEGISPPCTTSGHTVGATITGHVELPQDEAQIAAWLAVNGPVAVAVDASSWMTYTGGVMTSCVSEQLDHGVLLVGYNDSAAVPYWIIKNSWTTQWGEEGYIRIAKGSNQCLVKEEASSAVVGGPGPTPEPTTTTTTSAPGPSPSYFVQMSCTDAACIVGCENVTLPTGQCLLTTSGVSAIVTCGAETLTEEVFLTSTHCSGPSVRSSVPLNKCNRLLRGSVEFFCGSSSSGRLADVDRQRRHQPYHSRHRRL
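Enzyme 1.5 nM, Z-FR-AMC 2 uM, NaOAc 100 mM pH 5.5, DTT 5 mM, Triton X-100 0.01%; 15 min RT compound preincubation; kinetic ex360/em450, 60 s delta.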
Cruzain inh noDet = qHTS Assay for Promiscuous and Specific Inhibitors of Cruzain (without detergent) | AID 1476, 2009 | Potency, µM, actives largely listed as inhibitors | 200,000 tested, 2.3% active | purified cruzain, Z-FR-AMC fluorescence, no detergent | Cruzipain (Trypanosoma cruzi), P25779; also: nearly all actives have a fitted effect of over 40% in size
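Purified cruzain at 1.5 nM, pre-incubated 15 min with compound at room temperature in 100 mM sodium acetate pH 5.5, 5 mM DTT, 0.00005% Triton X-100. Reaction started with 2 uM Z-FR-AMC; AMC fluorescence increase over 60 s gives rate.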
Each line names hits and unclear results; the compound was inactive in the other large screens; ! = a repeat was not active. Calls follow the shape of the dose curve; as a rule, active = well fitted curve in the direction sought with a large enough effect; inconclusive = small, poorly fitted or top-dose-only effect, or another doubt; inactive = no such curve, though single readings can be large; an effect the other way counts as inactive or inconclusive.

COc1cc(/C=N/Nc2nc(C)cc(C)n2)ccc1OC(=O)c1ccco1	none
Cc1ccc(S(=O)(=O)NNC(=O)c2cc3cc4ccccc4nc3s2)cc1	none
COc1cccc(NS(=O)(=O)c2ccc3[nH]cc(C(=O)NCCc4ccccc4)c(=O)c3c2)c1	Cruzain inh noDet 13µM
Cc1ccc2nc3nc(NCC4CCCO4)c(C(=O)NC4CCCC4)cc3c(=O)n2c1 (configuration not stated)	none
CCOC(=O)c1c(NC(=O)CSc2nc(-c3ccc(OC)cc3)cc(C(F)(F)F)n2)sc(C)c1C	none
O=C(N/N=C/c1c[nH]c2ccccc12)c1cc(-c2ccc(-c3ccccc3)cc2)n[nH]1	Cruzain inh noDet 7.94µM
Cc1ccccc1C(=O)Nc1ccc2nc(SCC(=O)N3CCc4ccccc43)sc2c1	Cruzain inh noDet 10µM
Cc1cc(C)c(S(=O)(=O)Nc2ccc3c(c2)CCC3)c(C)c1	none
CCOC(=O)c1[nH]c2ccccc2c1NC(=O)c1ccccc1OC	none
COc1cccc(NC(=O)C(OC(=O)/C=C/c2ccc3c(c2)OCO3)c2ccccc2)c1 (configuration not stated)	Cruzain inh noDet 20µM
CCCCCC#CC[C@@H](O)/C=C/C=C/C=C\[C@@H](O)CCCC(=O)O	none
CCCCn1c(=O)n(CC2CCC(C(=O)NCCCOC)CC2)c(=O)c2sccc21 (configuration not stated)	none
COc1ccc(NS(=O)(=O)c2cc([N+](=O)[O-])ccc2N/N=C\c2c(C)[nH]c3ccccc23)cc1	Cruzain inh noDet inconclusive
CCN(CC)c1ccccc1	none
CCOc1ccc(CCNC(=O)C2CCN(c3nnc(-n4cccc4)s3)CC2)cc1	Cruzain inh noDet 16µM
O=C(CCc1ccccc1)N/N=C/c1cc(Br)ccc1O	Cruzain inh noDet 20µM
CN1c2ccccc2C(C)(C)C12C=Cc1cc(O)ccc1O2 (configuration not stated)	none
O=C(CSc1nc2ccsc2c(=O)n1Cc1ccccc1F)NCc1ccccc1	none
COc1ccc(-c2noc(-c3ccc(N4CCC(C)CC4)c([N+](=O)[O-])c3)n2)cc1OC	Cruzain inh noDet 20µM
Cc1cc(C)c(NC(=O)Cc2ccc(-n3c(C)nc4cccnc43)cc2)c(C)c1	none
O=C(CC(C(=O)O)c1ccccc1)Nc1cccc2ccccc12 (configuration not stated)	none
COc1ccc(CNC(=O)Cn2ncn3nc(-c4cccs4)cc3c2=O)cc1	none
Cc1ccccc1NC(=O)Cn1nnc(C(=O)NCc2ccco2)c1N	none
COc1ccc(C2=NN(C(=O)CSc3nc4ccccc4s3)C(c3ccc(OC)cc3)C2)cc1 (configuration not stated)	Cruzain inh noDet inconclusive
O=C1/C(=C/c2cccnc2)SC(=S)N1c1ccccc1	none
COc1ccc(C)cc1NC(=O)c1ccc(=O)n(Cc2ccccc2)c1	none
COc1cc(/C=N/Nc2cccc(C)c2)ccc1OC(=O)c1cccs1	Cruzain inh noDet 15.8µM
CCN(CC)S(=O)(=O)c1ccc(C(=O)NCCSc2c(-c3ccc(C)cc3)[nH]c3ccccc23)cc1	Cruzain inh noDet 25.1µM
Cc1ccc(-c2noc(C(C)NS(=O)(=O)c3ccc(C)cc3)n2)cc1 (configuration not stated)	none
Cc1cccc(N2C(=O)C(CC(=O)Nc3ccc(F)cc3)N(C3CCCC3)C2=O)c1 (configuration not stated)	none
O=C(NCc1ccc(Cl)cc1)c1cc2c(s1)-c1ccccc1SC2	none
COC(=O)c1c(NC(=O)CN2C(=O)NC3(CCC(C(C)(C)C)CC3)C2=O)sc2c1CCCCC2 (configuration not stated)	Cruzain inh noDet 16µM
O=C(O)c1ccc(NC(=O)c2cc(S(=O)(=O)N3CCCCC3)c(Cl)cc2Cl)cc1	none
COCCn1c(=O)c(-c2cccs2)nc2cnc(Oc3ccc(OC)cc3)nc21	Cruzain inh noDet inconclusive
CCOc1ccccc1Oc1ncnc2c1oc1ccccc12	none
CCCCc1nc(N)c(C#N)c(-c2ccco2)c1CCC	Cruzain Triton 25µM, Cruzain inh noDet 20µM
COc1ccc(-c2nn(-c3ccccc3)cc2C(=O)OCC(=O)c2ccc(C)c([N+](=O)[O-])c2)cc1	Cruzain inh noDet 25µM
Ic1ccc2c(c1)N(c1ccccc1)c1cc(Nc3ccc4nc5ccc(I)cc5[n+](-c5ccccc5)c4c3)ccc1N2	Cruzain inh noDet 3.2µM
COc1ccc(C(=O)Nc2ccc(N3CCCC3)cc2)cc1	Cruzain Triton inconclusive, Cruzain inh noDet 10µM
COc1ccc(C2CC(=O)N3CN(C4CCCCC4)CSC3=C2C#N)c(OC)c1 (configuration not stated)	Cruzain Triton 25µM
O=C(Nc1cccc(Cl)c1N1CCCCC1)c1ccc2c(c1)OCCO2	none
Cc1ccc(-c2ccc(=O)n(CC(=O)Nc3ccc(C)cc3Cl)n2)cc1	Cruzain inh noDet inconclusive
CCOc1ccc(S(=O)(=O)N2CCN(c3cccc(C(F)(F)F)c3)CC2)cc1OCC	none
Cc1ccccc1NC(=O)Cn1c(=O)n(CCC(=O)N2CCc3ccccc3C2)c(=O)c2ccccc21	none
COc1cccc(-n2c(SCC(=O)NCc3cccs3)nc3ccccc3c2=O)c1	none
COC(=O)c1c(NC(=S)Nc2ccc(CC(=O)O)cc2)sc(C)c1C	none
C=C(C(C)=O)C(O)c1cccc(OC)c1 (configuration not stated)	none
CSc1cc2c(cc1C(F)(F)F)N(C(=O)Nc1cccnc1)CC2	Cruzain inh noDet 7.9µM
O=C(O)c1ccccc1-c1c2cc(Br)c(=O)cc-2oc2[c]([Hg])c(O)c(Br)cc12	Cruzain Triton 20µM!, Cruzain inh noDet inconclusive
Cc1ccccc1CNC(=O)Cn1nc(C)c2nn(-c3ccc(Cl)cc3)c(C)c2c1=O	none
COc1ccc2c(Sc3ccc(C)cc3)c(C(=O)NCCc3ccccc3)[nH]c2c1	Cruzain inh noDet 15.8µM
CCN(CCCNC(=O)c1nn(-c2ccc(C)cc2)c(=O)c2c1c1ccccc1n2C)c1cccc(C)c1	none
OCC(O)C(O)[C@H](O[C@H]1OC(CO)C(O)C(O)C1O)[C@H](O)CO (some centres not stated)	none
CCOCCCNC(=O)c1cc2c(=O)n(C)c3ccccc3c2n1C	none
CCOc1ccc(CNC(=O)C2CCCN(S(=O)(=O)c3ccc4c(ccn4C)c3)C2)cc1 (configuration not stated)	none
Cc1cccc(-c2nc(SCc3cc(=O)c4c(C)cc(C)cc4[nH]3)n[nH]2)c1	Cruzain inh noDet inconclusive
COc1ccc(-c2csc(Nc3cccnc3)n2)cc1	Cruzain inh noDet inconclusive
c1coc(-c2nc3ccccc3nc2-c2ccco2)c1	Cruzain Triton 14µM, Cruzain inh noDet 13µM
C=CCn1c(SCC(=O)Nc2sc3c(c2C#N)CCC3)nnc1C1COc2ccccc2O1 (configuration not stated)	Cruzain inh noDet 31.6µM
CN(CC(=O)Nc1ccc(Br)cc1)S(=O)(=O)c1cccc2nsnc12	none
O=C(c1ccccc1)c1nn(-c2cccc(Cl)c2)c2nc(-c3ccccc3)cc(=O)n12	Cruzain inh noDet 25µM
CCc1cccc(C)c1NC(=O)C1=C(C)C(=O)OC12CCC(C)CC2 (configuration not stated)	none
O=C(NC1CCCCC1)C(c1ccccc1)N(C(=O)Cc1ccsc1)c1ccccc1 (configuration not stated)	Cruzain inh noDet 15.8µM
